Test systems include SR leukemia; RPMI-8226 leukemia; OVCAR-8 ovarian; OVCAR-5 ovarian; OVCAR-4 ovarian; SK-OV-3 ovarian; OVCAR-3 ovarian; HS 578T breast; NCI/ADR-RES ovarian; T-47D breast; BT-549 breast; SW-620 colon; MCF7 breast; HCT-116 colon; HCC-2998 colon; KM12 colon; MDA-MB-435 melanoma; IGROV1 ovarian.
What all share (experiment): NCI-60 one-dose screen, 48 h (100 = growth as untreated, 0 = no growth, -100 = all killed)
Holding throughout (details): 10 µM unless noted

Each structure is given as a SMILES string. The panel holds about 83,000 compounds, 20% with a hit somewhere; the sample as a whole holds those more often.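 Interpretation: 100, growth as untreated; towards 0, rising growth inhibition; 0, no net growth; 0 to -100, cell death. Compounds scoring below 10 were considered active.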 A number with no mark means an inactive call. Calls of active or inactive are those of the source.

On to `COc1ccc2nc3cc(Cl)ccc3c(NCCN)c2c1`, for which the growth was -45.4% (active) in the test with SR leukemia; -23.6% (active) with RPMI-8226 leukemia; -33.5% (active) in the test on OVCAR-8 ovarian; -61.6% (active) in the test on OVCAR-5 ovarian; -86% (active) with OVCAR-4 ovarian; 69.3% in the test on SK-OV-3 ovarian. Further, the growth in the test with OVCAR-3 ovarian was -84.8% (active); in the test on HS 578T breast, 91.7%; with NCI/ADR-RES ovarian, 19%; with T-47D breast it was -72.3% (active); with BT-549 breast, -45.7% (active); in the test on SW-620 colon it was -68.9% (active). Moreover, the growth with MCF7 breast was -70.2% (active); in the test on HCT-116 colon, -73.2% (active); with HCC-2998 colon, -73.2% (active); in the test with KM12 colon it was -64% (active).
On to `N#Cc1c(-c2ccccc2)cc(-c2ccccc2)n(CCCC(=O)NO)c1=O`, for which the growth in the test on SR leukemia was 7.72% (active); in the test with RPMI-8226 leukemia it was 11.3%; in the test with OVCAR-8 ovarian it was 12.5%; with OVCAR-5 ovarian, 28.9%; in the test on OVCAR-4 ovarian it was 29.6%; in the test on SK-OV-3 ovarian, 36.1%. For the same compound, the growth was 8.36% (active) with OVCAR-3 ovarian; 19.7% in the test with HS 578T breast; -5.36% (active) in the test on NCI/ADR-RES ovarian; 18.7% in the test with T-47D breast; 53.9% in the test with BT-549 breast; -12.4% (active) in the test on MDA-MB-435 melanoma. Besides, the growth in the test with MCF7 breast is 22.5%; with HCT-116 colon, 7.06% (active); with HCC-2998 colon, 47.4%; in the test on KM12 colon, 24.9%.
Take `O=C1/C=C/[C@@H](O)[C@@H]2C[C@@H](O)C[C@H]2/C=C/CCC[C@H](CCOCc2ccccc2)O1`: the growth in the test with SR leukemia was -7.43% (active); in the test on RPMI-8226 leukemia it was 11.5%; with OVCAR-8 ovarian, 9.04% (active); in the test with OVCAR-5 ovarian, 8.12% (active); with OVCAR-4 ovarian, 25.8%; in the test with IGROV1 ovarian, 15.1%. Besides, the growth was -45.8% (active) in the test on OVCAR-3 ovarian; 23.8% in the test on HS 578T breast; 6.93% (active) in the test on NCI/ADR-RES ovarian; 15.6% in the test with T-47D breast; 7.15% (active) with BT-549 breast; 7.86% (active) in the test on MDA-MB-435 melanoma. The growth was -23.8% (active) in the test with SW-620 colon; -10.3% (active) with MCF7 breast; -71.1% (active) in the test on HCT-116 colon; 3.47% (active) in the test on HCC-2998 colon; -60.5% (active) with KM12 colon.
As for `Cc1ccc(-c2nc(C#N)c(S(=O)(=O)NCCO)o2)cc1`, the growth was -7.78% (active) with SR leukemia; 1.81% (active) in the test with RPMI-8226 leukemia; 64.7% with OVCAR-8 ovarian; 94.5% in the test with OVCAR-5 ovarian; 86.9% with OVCAR-4 ovarian; 95.7% in the test on SK-OV-3 ovarian. Moreover, the growth in the test on OVCAR-3 ovarian is 41.3%; in the test on HS 578T breast it was 107%; in the test on NCI/ADR-RES ovarian, 81%; in the test on T-47D breast, 43.1%; with BT-549 breast it was 64.7%; with MDA-MB-435 melanoma, 68.5%. The growth in the test on SW-620 colon was 33.8%; in the test with MCF7 breast, 37.9%; in the test with HCT-116 colon it was 51.6%; with HCC-2998 colon, 98.1%; with KM12 colon, 88%.
Consider `N#CCC1=NC(c2cccs2)=Nc2ccccc2S1`, for which the growth with SR leukemia is 91.5%; with RPMI-8226 leukemia it was 65.7%; in the test with OVCAR-8 ovarian it was 95.9%; in the test on OVCAR-5 ovarian, 86.6%; in the test with OVCAR-4 ovarian, 93.8%; with IGROV1 ovarian, 86.4%. Moreover, the growth with OVCAR-3 ovarian was 95.3%; with HS 578T breast, 96.2%; in the test with NCI/ADR-RES ovarian it was 98%; with T-47D breast, 69.7%; in the test on BT-549 breast, 86.6%; in the test with MDA-MB-435 melanoma, 105%. Also, the growth in the test with SW-620 colon was 97.8%; with MCF7 breast, 96.8%; in the test on HCT-116 colon, 80.8%; in the test with HCC-2998 colon it was 92.5%; in the test with KM12 colon, 94.9%.
Turning to `CC[C@H](C)[C@H](NC(=O)[C@H](CCCNC(=N)N)NC(=O)[C@H](Cc1c[nH]c2ccccc12)NC(=O)[C@@H](NC(=O)[C@H](CCCCN)NC(=O)[C@H](CCCCN)NC(=O)[C@@H](NC(=O)[C@@H](NC(=O)[C@@H](NC(=O)[C@H](CCCCN)NC(=O)[C@H](Cc1ccccc1)NC(=O)[C@H](CCCCN)NC(=O)[C@H](CCCCN)NC(=O)[C@H](Cc1ccccc1)NC(=O)[C@@H](NC(=O)[C@@H](N)CCCCN)[C@@H](C)CC)[C@@H](C)O)[C@@H](C)CC)[C@@H](C)CC)C(C)C)C(=O)N[C@@H](Cc1ccccc1)C(=O)NCC(=O)N[C@@H](CCCNC(=N)N)C(=O)N[C@@H](Cc1ccccc1)C(N)=O`, the growth in the test on SR leukemia is 1.72% (active); with RPMI-8226 leukemia, -18% (active); in the test on OVCAR-8 ovarian, 0.804% (active); in the test with OVCAR-5 ovarian, -46.1% (active); with OVCAR-4 ovarian, -31.3% (active); in the test with IGROV1 ovarian, -25.8% (active). Moreover, the growth in the test on OVCAR-3 ovarian is -23.8% (active); in the test on HS 578T breast, -21.3% (active); in the test on NCI/ADR-RES ovarian it was -11.9% (active); with T-47D breast, -30.1% (active); in the test with BT-549 breast, 32.5%; with MDA-MB-435 melanoma, -17% (active). Also, the growth with SW-620 colon was -14.9% (active); in the test on MCF7 breast, -17% (active); in the test on HCT-116 colon, -3.28% (active); with HCC-2998 colon, 10.6%; in the test on KM12 colon, -25.6% (active).
Turning to `CCOC(=O)c1c(NC(=O)c2ccc(C(C)(C)C)cc2)sc2cc(O)ccc12`, the growth in the test with SR leukemia is 87.9%; in the test on RPMI-8226 leukemia it was 104%; in the test with OVCAR-8 ovarian, 92.7%; with OVCAR-5 ovarian it was 104%; with OVCAR-4 ovarian, 104%; in the test with IGROV1 ovarian, 80.8%. In addition, the growth was 110% in the test on OVCAR-3 ovarian; 105% in the test on HS 578T breast; 89.2% in the test on NCI/ADR-RES ovarian; 82.7% with T-47D breast; 94.7% in the test on BT-549 breast; 97.4% in the test on MDA-MB-435 melanoma. Besides, the growth in the test with SW-620 colon was 91.7%; in the test with MCF7 breast it was 88.4%; in the test with HCT-116 colon, 92.7%; in the test with HCC-2998 colon, 104%; in the test on KM12 colon, 86%.
Take `CNCc1cccc2c1OCCOCCN(C)C(=O)CN(C)S(=O)(=O)c1ccc(cc1)-c1cnc(N)c(n1)C(=O)N2`: the growth in the test on SR leukemia was -16.9% (active); with RPMI-8226 leukemia it was 88.8%; with OVCAR-8 ovarian, 2.03% (active); with OVCAR-5 ovarian, 33.8%; with OVCAR-4 ovarian, 42.4%; in the test with OVCAR-3 ovarian, -25.3% (active). The growth in the test on HS 578T breast is 63.3%; in the test with NCI/ADR-RES ovarian it was 102%; in the test on T-47D breast, -9.54% (active); with BT-549 breast, 92.4%; with MDA-MB-435 melanoma, -91.8% (active); with SW-620 colon it was -4.13% (active). Besides, the growth with MCF7 breast was 11.6%; with HCT-116 colon, -69% (active); in the test with HCC-2998 colon, 28%; in the test with KM12 colon, 9.24% (active).

The values are drawn from PubChem BioAssay (NCI).
